Source: the supplement of paper PMC12494721
Structures can show the parent of a compound that is named as a salt.

Key:
Settings in all cases: incubation time: 27 h, anaerobic, 37 °C;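 for the amine columns active = adjusted P below 0.05 in both replicates with a change the same way and a mean fold change under 0.8 or over 1.25; inactive = the rest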
[1] = system: Clostridium sporogenes DSM 1664; experiment: growth (OD595) fold change vs plate DMSO controls (fold change (ratio)); higher = more growth
Procedure, shortened: (§1)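 The 96-well mGAM cultures had been kept anaerobic for 27 h at 37 °C before being shaken and read at 595 nm. Blank subtraction, compound background correction with 20 µM compound solutions in water, and a calibration factor of 5 turned the readings into OD. Growth is given as the fold change versus the median of plate DMSO controls. Fold changes above 1.5 were set to NA, and the values are means of 2 biological replicates.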

Escherichia coli IAI1 [2] = experiment: as above
Procedure, shortened: as §1

[3] = system: Klebsiella aerogenes DSM 30053; experiment: as above
Procedure, shortened: as §1

[4] = system: Ruminococcus gnavus DSM 108212; experiment: as above
Procedure, shortened: as §1

[5] = system: Klebsiella aerogenes DSM 30053; experiment: fold change of Histamine concentration vs plate DMSO controls (fold change (ratio)); higher = more amine produced, active = hit call of the paper (significant change in both replicates, either direction)
Procedure, shortened: (§2)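 Amine values are fold changes relative to DMSO-only wells on the same plate. They derive from 27 h, 37 °C anaerobic mGAM cultures of four gut bacterial strains in 80 µL wells, dosed at 20 µM final, or 50 µM final for sweeteners. Extraction of the whole culture, LC–triple-quadrupole MS in dynamic MRM mode, external calibration curves and within-batch drift correction were used, with 2 biological replicates averaged.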

[6] = system: Clostridium sporogenes DSM 1664; experiment: fold change of Tryptamine concentration vs plate DMSO controls (fold change (ratio)); higher = more amine produced, active = hit call of the paper (significant change in both replicates, either direction)
Procedure, shortened: as §2

[7] = system: Ruminococcus gnavus DSM 108212; experiment: as above
Procedure, shortened: as §2

Escherichia coli IAI1 [8] = experiment: fold change of Putrescine concentration vs plate DMSO controls (fold change (ratio)); higher = more amine produced, active = hit call of the paper (significant change in both replicates, either direction)
Procedure, shortened: as §2

[9] = system: Klebsiella aerogenes DSM 30053; experiment: as above
Procedure, shortened: as §2

Escherichia coli IAI1 [10] = experiment: fold change of Cadaverine concentration vs plate DMSO controls (fold change (ratio)); higher = more amine produced, active = hit call of the paper (significant change in both replicates, either direction)
Procedure, shortened: as §2

[11] = system: Klebsiella aerogenes DSM 30053; experiment: as above
Procedure, shortened: as §2

[12] = system: Ruminococcus gnavus DSM 108212; experiment: fold change of 2-Phenylethylamine concentration vs plate DMSO controls (fold change (ratio)); higher = more amine produced, active = hit call of the paper (significant change in both replicates, either direction)
Procedure, shortened: as §2

Row | SMILES | growth [1] | growth (Escherichia coli IAI1 [2]) | growth [3] | growth [4] | fold change of Histamine concentration [5] | fold change of Tryptamine concentration [6] | fold change of Tryptamine concentration [7] | fold change of Putrescine concentration (Escherichia coli IAI1 [8]) | fold change of Putrescine concentration [9] | fold change of Cadaverine concentration (Escherichia coli IAI1 [10]) | fold change of Cadaverine concentration [11] | fold change of 2-Phenylethylamine concentration [12]
1 | O=S(=O)(O)c1cc(O)ccc1O [Ethamsylate diethylammonium salt] (20 µM) | 0.89 | 0.975 | 0.98 | 0.997 | 1.07 (inactive) | 0.982 (inactive) | 1.05 (inactive) | 0.989 (inactive) | 1.02 (inactive) | 1.02 (inactive) | 0.99 (inactive) | 1.09 (inactive)
2 | CCCN(CCC)CCc1cccc2c1CC(=O)N2 [Ropinirole hydrochloride] (20 µM) | 1.07 | 0.95 | 0.961 | 1.02 | 1.08 (inactive) | 1 (inactive) | 1 (inactive) | 0.952 (inactive) | 1.02 (inactive) | 0.978 (inactive) | 0.986 (inactive) | 1.02 (inactive)
3 | C[C@]12C=CC(=O)C=C1CC[C@@H]1[C@@H]2[C@@H](O)C[C@@]2(C)[C@H]1CC[C@]2(O)C(=O)CO [Prednisolone] (20 µM) | 0.973 | 0.997 | 1 | 0.987 | 1.02 (inactive) | 1.03 (inactive) | 0.942 (inactive) | 0.997 (inactive) | 1 (inactive) | 0.997 (inactive) | 1 (inactive) | 0.815 (inactive)
4 | CCOC(=O)/C=C(C)/C=C/C=C(C)/C=C/c1c(C)cc(OC)c(C)c1C [Etretinate] (20 µM) | 1.04 | 0.971 | 0.965 | 0.927 | 1.09 (inactive) | 1.02 (inactive) | 1.03 (inactive) | 0.998 (inactive) | 1.02 (inactive) | 1 (inactive) | 0.983 (inactive) | 1.04 (inactive)
5 | CCN(CCCc1ccccc1)CCCc1ccccc1 [Alverine citrate salt] (20 µM) | 0.998 | 1.01 | 1.11 | 0.708 | 0.972 (inactive) | 1.03 (inactive) | 0.74 (active) | 0.895 (inactive) | 1.02 (inactive) | 1.29 (active) | 1.02 (inactive) | 0.782 (inactive)
6 | CCN1CCCC1CNC(=O)c1cc(S(=O)(=O)CC)c(N)cc1OC (stereo not drawn) [Amisulpride] (20 µM) | 1.16 | 0.998 | 1 | 1.31 | 1.01 (inactive) | 1.01 (inactive) | 1.04 (inactive) | 1.01 (inactive) | 0.999 (inactive) | 0.987 (inactive) | 0.999 (inactive) | 1.05 (inactive)
7 | CN/C(=N\CCSCc1nc[nH]c1C)NC#N [Cimetidine] (20 µM) | 1.03 | 1.02 | 1.07 | 1.18 | 0.893 (inactive) | 0.981 (inactive) | 0.997 (inactive) | 1.02 (inactive) | 0.979 (inactive) | 1.03 (inactive) | 1.01 (inactive) | 1.01 (inactive)
8 | CC(C)c1nc(N(C)S(C)(=O)=O)nc(-c2ccc(F)cc2)c1/C=C/[C@@H](O)C[C@@H](O)CC(=O)O [Rosuvastatin] (20 µM) | 0.904 | 1.22 | 1.02 | 1.01 | 0.953 (inactive) | 1.03 (inactive) | 0.989 (inactive) | 1.06 (inactive) | 1 (inactive) | 0.951 (inactive) | 0.989 (inactive) | 1 (inactive)
9 | CN1CCN(C2=Nc3ccccc3Oc3ccc(Cl)cc32)CC1 [Loxapine succinate] (20 µM) | 1.12 | 1.04 | 1.04 | 1.4 | 0.932 (inactive) | 1.04 (inactive) | 0.962 (inactive) | 0.998 (inactive) | 1 (inactive) | 1.01 (inactive) | 1.02 (inactive) | 0.973 (inactive)
10 | Clc1ccc2c(c1)CCc1cccnc1C2=C1CCNCC1 [Desloratadine] (20 µM) | 0.922 | 0.981 | 0.992 | 0.972 | 1.07 (inactive) | 1.11 (inactive) | 0.962 (inactive) | 1 (inactive) | 1.01 (inactive) | 0.976 (inactive) | 0.987 (inactive) | 1.02 (inactive)
11 | c1ccc(CC2=NCCN2)cc1 [Tolazoline hydrochloride] (20 µM) | 1.05 | 1 | 0.977 | 0.841 | 1.07 (inactive) | 0.962 (inactive) | 0.996 (inactive) | 0.996 (inactive) | 1.02 (inactive) | 1.06 (inactive) | 0.99 (inactive) | 1 (inactive)
12 | CCN(CC)CCOC(=O)C(Cc1cccc2ccccc12)CC1CCCO1 (stereo not drawn) [Nafronyl oxalate] (20 µM) | 0.946 | 1.01 | 0.993 | 1 | 0.982 (inactive) | 0.969 (inactive) | 1.01 (inactive) | 1.01 (inactive) | 1 (inactive) | 1.03 (inactive) | 0.996 (inactive) | 1.01 (inactive)
13 | N#CC(c1ccc(Cl)cc1)c1c(Cl)cc(-n2ncc(=O)[nH]c2=O)cc1Cl (stereo not drawn) [Diclazuril] (20 µM) | 0.806 | 0.993 | 1.08 | 0.961 | 0.913 (inactive) | 0.791 (inactive) | 0.778 (active) | 0.911 (inactive) | 0.967 (inactive) | 0.99 (inactive) | 1.03 (inactive) | 0.81 (inactive)
14 | CCCCOC(=O)c1ccccc1Nc1cccc(C(F)(F)F)c1 [Ufenamate] (20 µM) | 0.986 | 1.07 | 1.07 | 0.991 | 0.944 (inactive) | 1.03 (inactive) | 1.11 (inactive) | 1.06 (inactive) | 0.979 (inactive) | 1.03 (inactive) | 1.02 (inactive) | 1.14 (inactive)
15 | CCCc1c2oc(C(=O)O)cc(=O)c2cc2c(=O)cc(C(=O)O)n(CC)c12 [Nedocromil sodium] (20 µM) | 0.949 | 0.993 | 1 | 0.981 | 1.06 (inactive) | 0.924 (inactive) | 0.987 (inactive) | 0.999 (inactive) | 1.01 (inactive) | 1.04 (inactive) | 0.984 (inactive) | 1 (inactive)
16 | CC#C[C@]1(O)CC[C@H]2[C@@H]3CCC4=CC(=O)CCC4=C3[C@@H](c3ccc(N(C)C)cc3)C[C@@]21C [Mifepristone] (20 µM) | 1.19 | 0.971 | 0.986 | 1.09 | 1.02 (inactive) | 0.911 (inactive) | 0.975 (inactive) | 1.01 (inactive) | 1.02 (inactive) | 1.01 (inactive) | 0.998 (inactive) | 0.902 (inactive)
17 | CC[C@@H]([C@H](C)O)n1ncn(-c2ccc(N3CCN(c4ccc(OC[C@@H]5CO[C@@](Cn6cncn6)(c6ccc(F)cc6F)C5)cc4)CC3)cc2)c1=O [Posaconazole hydrate] (20 µM) | 0.942 | 1.02 | 1.02 | 1.03 | 1.11 (inactive) | 0.993 (inactive) | 1 (inactive) | 1.04 (inactive) | 1.03 (inactive) | 1.02 (inactive) | 0.992 (inactive) | 1.02 (inactive)
18 | C[C@@H](O[C@H]1OCCN(Cc2n[nH]c(=O)[nH]2)[C@H]1c1ccc(F)cc1)c1cc(C(F)(F)F)cc(C(F)(F)F)c1 [Aprepitant] (20 µM) | 1.21 | 0.988 | 1 | 1.2 | 1.02 (inactive) | 0.945 (inactive) | 0.742 (inactive) | 1.03 (inactive) | 1.01 (inactive) | 1.02 (inactive) | 0.993 (inactive) | 0.791 (inactive)
19 | CO[C@@H]1[C@@H](O[C@@H]2O[C@H](C)[C@@H](O[C@H]3C[C@@](C)(O)[C@@H](OC(=O)CC(C)C)[C@H](C)O3)[C@H](N(C)C)[C@H]2O)[C@@H](CC=O)C[C@@H](C)[C@@H](O)/C=C/C=C/C[C@@H](C)OC(=O)C[C@H]1OC(C)=O [Josamycin] (20 µM) | 0.00305 | 0.881 | 0.953 | 0.124 | 0.572 (inactive) | 0.0546 (active) | 0.135 (active) | 0.708 (inactive) | 1.08 (inactive) | 1.34 (active) | 1.06 (inactive) | 0.116 (active)
20 | OCC(O)CN1CCN(c2ccccc2)CC1 (stereo not drawn) [Dropropizine] (20 µM) | 0.934 | 1.02 | 1.02 | 1.1 | 1.08 (inactive) | 1.04 (inactive) | 1.05 (inactive) | 0.998 (inactive) | 1 (inactive) | 1.04 (inactive) | 0.992 (inactive) | 1.05 (inactive)
21 | Nc1cc(-c2ccncc2)c[nH]c1=O [Amrinone] (20 µM) | 1.17 | 0.984 | 1.02 | 1.19 | 0.956 (inactive) | 1.05 (inactive) | 1 (inactive) | 1.02 (inactive) | 0.998 (inactive) | 0.982 (inactive) | 1.02 (inactive) | 0.97 (inactive)
22 | OC[C@H]1O[C@H](O[C@]2(CCl)O[C@H](CCl)[C@@H](O)[C@@H]2O)[C@H](O)[C@@H](O)[C@H]1Cl [Sucralose] (50 µM) | 1 | 0.927 | 1.03 | 1.36 | 0.892 (inactive) | 1.28 (active) | 1.11 (inactive) | 0.948 (inactive) | 0.943 (inactive) | 1.09 (inactive) | 1.06 (inactive) | 1.2 (inactive)
23 | CC(C(=O)O)c1ccc2c(c1)[nH]c1ccc(Cl)cc12 (stereo not drawn) [Carprofen] (20 µM) | 1.05 | 1.02 | 0.996 | 1.1 | 1.07 (inactive) | 0.958 (inactive) | 1.03 (inactive) | 1.05 (inactive) | 0.99 (inactive) | 1.03 (inactive) | 0.995 (inactive) | 1.06 (inactive)
24 | CCCCOc1ccc(OCCCN2CCOCC2)cc1 [Pramoxine hydrochloride] (20 µM) | 1.11 | 0.971 | 1.17 | 0.899 | 0.904 (inactive) | 1.06 (inactive) | 1.01 (inactive) | 0.96 (inactive) | 0.976 (inactive) | 0.97 (inactive) | 1.02 (inactive) | 1.07 (inactive)
